Screens: PubChem BioAssay, National Center for Advancing Translational Sciences (NCATS)
Hits are enriched below; roughly 11% of the tested compounds scored in any of these assays.
G9a inh = G9a (human) methyltransferase inhibition; Q96KQ7; G9a H3K9 monomethylation, AlphaScreen, 2 h; Potency, µM (titrated, usually from 102 µM), for the others: at the top dose activity, negative = inhibition, most hits filed as inhibitors; actives 8.8% (n = 350,000); AID 504332; also: potency is read from the fitted curve at half-maximal effect; % is scaled to controls: 0 for no effect and ±100 for the full control effect; nearly all actives have a fitted effect of over 75% in size
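G9a (20 nM) was preincubated 15 min with compound, then reacted 2 h at room temperature with 500 nM biotin-H3K9 peptide and 20 µM SAM. Monomethyl-H3K9 detected by AlphaScreen using anti-H3K9me1 antibody.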
HP1b binding inh = HP1-beta chromodomain-methylated histone interaction inhibition; actives 0.56% (n = 390,000); AlphaScreen HP1-beta / biotin-H3K9me3 peptide binding; P83916; Potency, µM (highest dose often 114 µM), without a hit: top-dose activity change, negative = inhibition, usual class: inhibitors; also: potency is read from the fitted curve at half-maximal effect; nearly all actives have a fitted effect of over 70% in size
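AlphaScreen: HP1-beta (50 nM) preformed 30 min with biotin-H3(1-18)K9me3 peptide (50 nM) in PBS pH 7.4, 0.01% Tween-20. Compound added for 30 min at RT, then streptavidin donor/nickel chelate acceptor beads (10 ug/mL) for 30 min.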
BAZ2B inh = inhibitors of human BAZ2B bromodomain | AlphaScreen BAZ2B-H3K14Ac peptide displacement | Q9UIF8 | Potency, µM (series often up to 114 µM), for the others: at the highest dose activity change, negative = inhibition, usual class: inhibitors | AID 504333 | actives 4.4% (n = 360,000); also: potency is read from the fitted curve at half-maximal effect; % is scaled to controls: 0 for no effect and ±100 for the full control effect; nearly all actives have a fitted effect of over 60% in size
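In this displacement format the biotinylated H3(5-23) peptide acetylated at Lys14 serves as ligand at 50 nM, with BAZ2B at 50 nM in PBS pH 7.4 containing 0.01% Tween-20. Donor and acceptor beads are 10 ug/mL final.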
L3MBTL1 block = L3MBTL1 (human) inhibition. Potency, µM (top dose mostly 57.1 µM), for the others: top-dose activity, negative = inhibition, actives largely listed as inhibitors. Q9Y468. actives 0.66% (n = 230,000). AlphaScreen L3MBTL1–H3K9me1 peptide binding. AID 485360; also: potency is read from the fitted curve at half-maximal effect; % is scaled to controls: 0 for no effect and ±100 for the full control effect; nearly all actives have a fitted effect of over 60% in size
Target sequence (Q9Y468 whole entry, looked up): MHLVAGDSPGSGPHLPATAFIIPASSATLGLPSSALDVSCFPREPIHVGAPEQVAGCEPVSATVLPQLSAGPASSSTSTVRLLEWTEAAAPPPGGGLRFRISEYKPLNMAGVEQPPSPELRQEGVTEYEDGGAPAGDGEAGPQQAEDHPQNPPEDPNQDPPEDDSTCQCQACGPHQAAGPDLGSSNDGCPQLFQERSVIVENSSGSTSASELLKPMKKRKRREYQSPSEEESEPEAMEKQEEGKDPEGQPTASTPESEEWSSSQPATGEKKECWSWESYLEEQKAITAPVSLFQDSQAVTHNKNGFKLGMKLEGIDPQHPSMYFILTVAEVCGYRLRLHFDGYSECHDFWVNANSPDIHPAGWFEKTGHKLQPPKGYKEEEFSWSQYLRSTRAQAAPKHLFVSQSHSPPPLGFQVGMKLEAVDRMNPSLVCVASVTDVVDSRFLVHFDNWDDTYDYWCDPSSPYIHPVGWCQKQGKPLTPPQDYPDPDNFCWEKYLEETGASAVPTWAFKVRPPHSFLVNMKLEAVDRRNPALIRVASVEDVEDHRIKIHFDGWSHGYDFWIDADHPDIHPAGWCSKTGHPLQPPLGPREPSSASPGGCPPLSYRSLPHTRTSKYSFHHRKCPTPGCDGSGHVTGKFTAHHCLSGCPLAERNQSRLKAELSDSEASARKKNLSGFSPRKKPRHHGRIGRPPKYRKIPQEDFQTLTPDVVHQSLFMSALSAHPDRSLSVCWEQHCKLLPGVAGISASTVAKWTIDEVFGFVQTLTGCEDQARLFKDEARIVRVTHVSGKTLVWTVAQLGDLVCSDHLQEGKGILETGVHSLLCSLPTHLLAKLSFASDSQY
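AlphaScreen proximity signal between nickel-chelate acceptor and streptavidin donor beads (final 10 ug/mL) reports binding of 50 nM L3MBTL1 to 75 nM biotin-H3 K9me1 peptide; complex incubated with compounds 30 min at room temperature; cefsulodin titration as control.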
JMJD2A Tudor = inhibitors of human JMJD2A Tudor domain; AlphaScreen JMJD2A-Tudor / H3K4me3 peptide binding; AID 504339; O75164; Potency, µM (doses to about 114 µM), for inactives: at the top dose activity change, negative = inhibition, actives largely listed as inhibitors; actives 4.4% (n = 390,000); also: potency is read from the fitted curve at half-maximal effect; % is scaled to controls: 0 for no effect and ±100 for the full control effect; nearly all actives have a fitted effect of over 50% in size
PI5P4K alpha inh = blocks human PI5P4K alpha kinase activity; P48426; PI5P4Kalpha enzyme, ADP-Glo luminescence, 60 min; hits give low values; max response, %; actives 1.2% (n = 330,000); AID 652105; active = max response of -50% or lower; inconclusive = between -30% and -50%; inactive = -30% or higher; also: value at the top dose of about 77 µM; % is scaled to controls: 0 for no effect and ±100 for the full control effect
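Quantitative HTS of the MLSMR library against PI5P4Kalpha with substrate. ATP added last at 5 microM final; room temperature, 60 minutes. Remaining ATP depleted, ADP converted and read as luminescence.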
Active calls of the source: *; ? = inconclusive; . = not tested or not shown; ! = not confirmed by another sample; [ ] = remark or other dose. Unless noted, calls follow the shape of the dose curve; as a rule, active = well fitted inhibition curve with a large enough effect; inconclusive = small, poorly fitted or top-dose-only effect; inactive = no such curve, though single readings can be large or run the other way.

SMILES	G9a inh	HP1b binding inh	BAZ2B inh	L3MBTL1 block	JMJD2A Tudor	PI5P4K alpha inh
COc1ccc(-n2c(Cc3cccn3C)nnc2SCC(=O)Nc2cccc(OC)c2)cc1	50.1µM*	10.8%	?	-15.1%	-34.3%	0.5
COc1ccc(Cn2c(=O)n(-c3ccc(F)c(Cl)c3)c(=O)c3c2c2cc(OC)ccc2n3C)cc1	9.0%[59 µM]	37.4%	-10.0%	.	10.7%	.
CSCCC(NC(=O)c1cc([N+](=O)[O-])ccc1Cl)C(=O)O (stereo not drawn)	79.4µM*	47.3%	12.9%	4.9%	-7.8%[57.1 µM]	3.5
Nc1nnc(-c2ccco2)s1	1.7%[2.33 µM]	38.0%	17.1%	.	-3.9%	.
Cc1cc(=O)c(C(=O)O)cn1Nc1ccc(F)cc1	?	-10.6%	?	.	50.1µM*	-1.1
CN(C)c1c(-c2ccccc2)cc(-c2ccccc2)[nH]c1=O	35.5µM*	.	-7.6%	.	.	.
CCOC(=O)Cn1c(=O)oc2cc(S(=O)(=O)N3CCN(c4cccc(C)c4C)CC3)ccc21	-0.6%[59 µM]	7.2%	-11.1%	.	-23.9%	.
Cc1cc(C)nc(SC(C(=O)O)c2ccccc2)n1 (stereo not drawn)	10.2%[59 µM]	47.6%	-1.5%	11.3%	-10.8%	1.2
CCOc1ccc(S(=O)(=O)Nc2ccc(O)c(Sc3ncn[nH]3)c2)cc1	22.4µM*	35.3%	12.0%	15.5%	-2.5%	1.0
O=C(Nc1nc2c(s1)CN(Cc1ccccc1)CC2)C1CCCC1	44.7µM*	14.6%	?	-0.2%	-13.9%	-7.8
CC(C)C(CCNCc1ccccn1)c1ccc(Cl)cc1 (stereo not drawn)	?	11.4%	50.1µM*	.	20µM*	-5.7
COc1cc([N+](=O)[O-])cc(/C=N/NC(=O)c2cccnc2)c1O	.	13.0%	17.8µM*	14.1µM*	22.4µM*	-12.7
COc1cc(OC)c(/C=N/NC(=O)c2ccncc2)c(OC)c1	2.8%	16.2%	9.4%	-1.3%	3.98µM*	-4.5
O=C(CN1CCN(S(=O)(=O)c2ccc(Cl)cc2)CC1)Nc1ccc2c(c1)OCO2	-17.5%	-5.5%	-11.1%	-6.6%	1.4%[11.4 µM]	3.0
O=C(Cn1nc(-c2ccccc2)c2cnc3ccc(F)cc3c21)NC1CCCC1	8.1%[59 µM]	7.2%	-3.3%	.	-11.0%	.
CCn1cc(C(=O)OCC(=O)c2cc(C)n(-c3ccccc3F)c2C)c(=O)c2ccc(C)nc21	-21.3%[59 µM]	?	?	-11.8%	39.8µM*	-18.8
CCN(CC)c1ccc(S(=O)(=O)N2CCOCC2)cc1NC(=O)CN1CCN(Cc2ccccc2)CC1	?	?	22.4µM*	.	17.8µM*	0.1
Cc1cccc(C)c1Nc1n[nH]c(=S)s1	.	.	.	.	.	-72.9*
O=C(O)C(O)Cc1c[nH]c2ccccc12 (stereo not drawn)	-13.2%	12.1%	-4.9%	3.2%	-20.4%	-7.7
Cc1c(O)c2ccccc2n(-c2ccccc2)c1=O	.	12.5%	.	.	-0.7%	-1.2
NC(=S)NNC(=O)Nc1cccc(Cl)c1	8.91µM*	25.8%	3.9%	4.5%	?	-8.2
O=C(Nc1nccs1)C1CCCN1S(=O)(=O)c1ccc(Cl)cc1 (stereo not drawn)	-45.6%[59 µM]	21.6%	.	-0.7%	-13.4%	.
Cc1ccc(C)c(N=Nc2ccc(O)c3ncccc23)c1	11.2µM*	?	20µM*	.	8.91µM*	-9.1
Cc1ccc(Cl)cc1N1CCN(C(=O)c2cc(S(=O)(=O)N3CCC(C)CC3)cn2C)CC1	-32.8%[59 µM]	7.6%[57 µM]	-27.0%	.	-24.0%	.
O=C1CN(c2nc(-c3cccnc3)nc3scc(-c4ccccc4)c23)CCN1	39.8µM*	35.9%	-28.9%	-1.2%	1.4%	5.8
SMILES	G9a inh	HP1b binding inh	BAZ2B inh	L3MBTL1 block	JMJD2A Tudor	PI5P4K alpha inh
COc1cccc(/C=C/C(=O)Nc2cccc(C(C)=O)c2)c1OC	-9.7%	31.4%	-13.0%	7.1%	1.4%	0.4
CCOC(=O)c1[nH]c2c(c1Cc1ccccc1)C(=O)CC(c1ccc(OC)cc1)C2 (stereo not drawn)	-1.6%[59 µM]	15.9%	-22.2%	.	-26.0%	.
Cc1cccc(N2C(=O)CSC23C(=O)N(CC(=O)NCCc2ccccc2)c2ccccc23)c1 (stereo not drawn)	-4.3%[59 µM]	-0.6%	7.5%[57.1 µM]	.	-9.7%	.
Cc1ccc(OCCCCNC2CCCCC2)c(C)c1	14.1µM*	-22.2%	79.4µM*	30.7%	28.2µM*	-0.6
Cc1cccc(NC(=O)c2c(N)sc3c2CCC(C)C3)c1 (stereo not drawn)	12.6µM*	12.6%	-3.0%	.	-27.0%	.
CC(C1SC(=S)NC1=O)C1SC(=S)NC1=O (stereo not drawn)	.	.	.	.	.	-77.5*
Cc1ccc(S(=O)(=O)NCCSCc2ccccc2)cc1	10µM*	22.3%	0.3%	-3.2%	-10.0%	2.3
Cc1ccc(OCc2n[nH]c(=S)n2-c2ccc(Br)cc2)cc1	2.4%[0.501 µM]	2.2%	-33.2%	-9.0%[2.29 µM]	-35.0%	-8.5
COc1ccc(-c2cc(C)no2)cc1S(=O)(=O)NCc1cccs1	-1.2%[59 µM]	15.2%	-0.1%	.	-21.1%	.
CCN(CC)c1cc(C)c2cc(NC(=O)/C=C/c3ccccc3Cl)ccc2n1	?	0.5%	-24.1%	.	-28.7%	.
CCN(CC)c1nc2ccccc2nc1C(=O)Nc1ccc(C(C)=O)cc1	3.5%[59 µM]	10.2%	-9.4%	.	-16.0%	.
CC(=O)c1cccc(NC(=O)Nc2ccccc2)c1	21.1%	53.8%	9.8%	.	-3.8%	9.6
COc1cc(C(=O)NNC(=O)c2cc(C)[nH]n2)cc(OC)c1OC	12.6µM*	-25.5%	-35.7%	10.4%	?	-1.6
COc1ccc(C(=O)C(=O)N2CCN(c3ccc(C)cc3)CC2)cc1OC	.	.	.	.	.	2.0
O=C(Nc1nccs1)[C@@H]1CCCN1S(=O)(=O)c1ccccc1F	39.8µM*	32.4%	6.7%	-4.9%	0.7%	-4.2
COc1ccc(N2CCN(C(=O)NC(=O)c3ccc(Cl)cc3)CC2)cc1	?	19.4%	-21.4%	.	-15.8%	3.9
O=C(O)CC1CC(O)CCC1=O (stereo not drawn)	.	.	.	.	.	0.2
O=C(O)c1ccc(-n2c(-c3ccccc3)n[nH]c2=S)cc1	?	33.6%	-2.9%	-2.5%	28.2µM*	.
Cn1c(-c2sccc2OCc2ccc(Cl)cc2Cl)n[nH]c1=S	3.16µM*	-16.3%	?	-29.4%	-17.3%[11.4 µM]	-1.0
O=C(/C=C1\NC2(CCCC2)Cc2ccccc21)C(=O)N/N=C/c1ccc(O)c(O)c1	11.2µM*	?	39.8µM*	14.1µM*	10µM*	?
OCCN1CCN(CC/C=C2/c3ccccc3Sc3ccc(C(F)(F)F)cc32)CC1	11.2µM*!	4.1%	?	-6.5%	?	20.1
CCN(CC)CCOC(=O)/C=C/c1ccccc1OC	-2.7%[59 µM]	40.3%	0.1%	4.8%	-10.8%	4.4
